Shown are actives, neighbours in structure and some others; about 3.8% of the full set was active somewhere.
pPAFAH inh: pPAFAH enzyme inhibitors, primary screen, biochemical, fluorescence polarization, human; inhibition, % at 3.39 µM; Platelet-activating factor acetylhydrolase (Homo sapiens), Q13093; hit rate 1.5% among 330,000; recombinant pPAFAH, FP-rhodamine probe fluorescence polarization;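 active means inhibition above the mean inhibition across the screen plus 3 SD, cut at about 25% in these data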;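 further: inhibitors block binding of the rhodamine activity-based probe so polarization drops; 0% = enzyme with DMSO and 100% = wells lacking pPAFAH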
Pemphigus Ab inh: inhibitors of pemphigus antibody binding to DSG3, primary screen, biochemical, bead-based, flow cytometry, scFv-GFP. binding (percent of control), % at 10 µM. DSG3-coupled beads, scFv-anti-DSG3-GFP binding; stronger effect = lower value. hit rate 0.48% among 310,000;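 active means binding more than 3 SD below its plate's average and above zero; inconclusive means below that plate limit but binding exactly zero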
Target sequence (P32926 whole entry, looked up): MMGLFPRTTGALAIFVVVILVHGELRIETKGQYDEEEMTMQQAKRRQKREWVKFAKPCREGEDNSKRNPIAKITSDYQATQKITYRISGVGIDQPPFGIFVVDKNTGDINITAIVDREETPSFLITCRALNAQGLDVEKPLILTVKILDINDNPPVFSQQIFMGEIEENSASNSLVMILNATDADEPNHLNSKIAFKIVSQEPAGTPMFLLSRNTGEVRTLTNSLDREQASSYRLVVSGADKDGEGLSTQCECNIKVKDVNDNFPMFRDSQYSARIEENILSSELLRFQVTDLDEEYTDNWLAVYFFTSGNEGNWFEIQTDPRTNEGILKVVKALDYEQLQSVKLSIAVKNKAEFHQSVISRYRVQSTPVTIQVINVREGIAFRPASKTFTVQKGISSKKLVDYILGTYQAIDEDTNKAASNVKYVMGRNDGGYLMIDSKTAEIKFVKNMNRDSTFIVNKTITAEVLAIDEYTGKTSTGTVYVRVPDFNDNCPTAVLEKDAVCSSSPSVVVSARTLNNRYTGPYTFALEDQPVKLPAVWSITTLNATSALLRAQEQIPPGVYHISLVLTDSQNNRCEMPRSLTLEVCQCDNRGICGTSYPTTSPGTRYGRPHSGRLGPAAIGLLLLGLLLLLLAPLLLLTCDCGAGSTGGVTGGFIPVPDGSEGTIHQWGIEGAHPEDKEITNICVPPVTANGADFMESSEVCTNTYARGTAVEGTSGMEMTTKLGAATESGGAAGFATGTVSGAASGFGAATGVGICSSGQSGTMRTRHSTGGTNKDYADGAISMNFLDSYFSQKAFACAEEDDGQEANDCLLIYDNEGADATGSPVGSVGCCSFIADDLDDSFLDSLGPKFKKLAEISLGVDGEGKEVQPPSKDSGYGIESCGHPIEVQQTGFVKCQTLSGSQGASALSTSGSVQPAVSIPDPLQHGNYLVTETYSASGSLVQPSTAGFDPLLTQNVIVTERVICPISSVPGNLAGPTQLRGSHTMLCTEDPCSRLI
PAFAH2 inh: PAFAH2 enzyme inhibitors, primary screen, biochemical, fluorescence polarization, human; Platelet-activating factor acetylhydrolase 2, cytoplasmic (Homo sapiens), Q99487; inhibition, % at 3.39 µM; recombinant PAFAH2, FP-rhodamine activity probe; hit rate 0.99% among 340,000;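 active means inhibition above the mean over all tested compounds plus 3 SD, cut at about 30% in these data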;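 further: inhibitors block probe labeling of enzyme so polarization drops; 0% = enzyme with DMSO and 100% = wells lacking PAFAH2 protein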
PAFAH1B3 inh: PAFAH1B3 enzyme inhibitors, primary screen, biochemical, fluorescence polarization, human | hit rate 0.28% among 340,000 | AID 492972, 2010 | inhibition, % at 3.39 µM | recombinant PAFAH1B3, FP-rhodamine probe;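 active means inhibition above the screen-wide average of all tested compounds plus 3 SD, cut at about 25% in these data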;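 further: 0% = enzyme with DMSO only and 100% = wells lacking PAFAH1B3 protein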
PAFAH1B2 inh: PAFAH1B2 enzyme inhibitors, primary screen, biochemical, fluorescence polarization, human | recombinant PAFAH1B2, FP-rhodamine activity probe | hit rate 1.2% among 340,000 | AID 492953, 2010 | Platelet-activating factor acetylhydrolase IB subunit alpha2 (Homo sapiens), P68402 | inhibition, % at 3.39 µM;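 active means inhibition above the mean of all tested compounds plus 3 SD, cut at about 24% in these data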;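 further: 0% = enzyme with DMSO and 100% = wells lacking PAFAH1B2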
PfM18AAP inh: PfM18AAP inhibitors, malaria aminopeptidase, primary screen, biochemical, QFRET, recombinant enzyme; M18 aspartyl aminopeptidase (Plasmodium falciparum 3D7); H-Glu-NHMec fluorogenic cleavage; inhibition, % at 7.35 µM; hit rate 1.2% among 290,000; AID 1822, 2009;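 active means inhibition above the campaign mean inhibition over all tested compounds plus 3 SD, cut at about 28% in these data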;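 further: 0% = plate median of test compound wells and 100% = 2 mM ZnCl2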
Starred values were filed as active, the others as inactive; ? = inconclusive; nt = no result shown.

SMILES | pPAFAH inh | Pemphigus Ab inh | PAFAH2 inh | PAFAH1B3 inh | PAFAH1B2 inh | PfM18AAP inh
COc1cc(/C=N/NC(=O)/C(=C\c2ccc([N+](=O)[O-])cc2)NC(=O)c2ccccc2)cc(OC)c1O | 13 | ? | 3 | 17 | 1 | 29*
Cc1ccc2c(CN(C)Cc3ccccc3)cc(=O)oc2c1C | 3 | 64* | -21 | 3 | 7 | 7
S=C(NCCc1ccc(Cl)cc1)NC1CCCC1 | 6 | 84 | 0 | 0 | 27* | 5
Cn1cnc2ncnn2c1=S | nt | 104 | nt | nt | nt | nt
Cc1ccc(Cn2nnnc2CN2CCC(NC(=O)C(C)(C)C)CC2)cc1 | 4 | 97 | -2 | 2 | 1 | 0
Cc1cccc(-n2cc(-c3ccccc3)c3c(=O)[nH]cnc32)c1 | 30* | 116 | 4 | 7 | -4 | -2
COc1ccc(N2CCN(C(=O)c3cccc(Cn4cc(Cl)cn4)c3)CC2)cc1 | 7 | 26* | 7 | 0 | 2 | 6
CC1CCC(NC(=O)CN2C(=O)c3cccnc3Oc3ccc(Cl)cc32)CC1 (stereo unspecified) | -4 | 106 | -3 | 5 | 1 | -7
O=C(NCc1ccco1)c1ccc(Cl)nc1 | 3 | 78* | -2 | 2 | -3 | -11
CCN(C(=O)c1ccc(NC(=O)Cc2ccccc2)cc1)c1ccccc1 | nt | 110 | 1 | 9 | 26* | -1
CC(C)N1CC=C2C(C#N)=C(N)C(C#N)(C#N)[C@H](c3ccoc3)[C@H]2C1 | 29* | nt | nt | nt | nt | 15
COc1cc(C(=O)NCCc2ccc(F)cc2)ccc1OCC(=O)N1CCOCC1 | 3 | 86* | 0 | 4 | 8 | nt
CCNC(=S)NNC(=O)c1cc(-c2cccc(C)c2)nc2ccccc12 | 23 | 98 | -3 | 0 | 32* | 3
Cc1ccc(C(=O)CSc2ncn[nH]2)cc1 | 3 | 99 | 2 | 5 | 0 | 22
CCc1cccc2c1NC(=O)C2=O | nt | 119 | 5 | -1 | 1 | nt
Oc1cc(NCCN2CCOCC2)cc2cccnc12 | 4 | 105 | 2 | 54* | -1 | nt
CCCn1cnc2cc(NCc3ccc(Br)cc3)ccc21 | 10 | 104 | 1 | 6 | 37* | 18
COc1ccccc1NC(=O)CNC(=O)c1ccc(Br)o1 | 2 | 117 | 5 | 0 | 2 | -12
O=C(NCCc1cnc[nH]1)c1ccc(-c2ccccc2)cc1 | 4 | 102 | 3 | -1 | -1 | 7
O=C1c2cc([N+](=O)[O-])ccc2-c2cc(Br)c(N=C(NO)C(F)(F)F)cc21 | nt | 99 | -14 | -24 | -10 | nt
CCOc1ccc(N2CC(C(=O)OCC(=O)NCc3ccccc3)CC2=O)cc1 (stereo unspecified) | 27* | 82 | -2 | -5 | -3 | 4
COc1ccc(C(=O)NCc2nnc(SCC(=O)N3CCc4ccccc43)n2C2CCCCC2)cc1 | 1 | 89* | 5 | -5 | -2 | 2
O=C(Nc1ccccc1C(=O)N1CCCCC1)c1ccc(Cl)cc1Cl | -1 | 95 | -1 | -3 | 2 | 2
O=C(Nc1ncccc1O)c1cccc(S(=O)(=O)N2CCc3ccccc32)c1 | 5 | 99 | 34* | -5 | 48* | 1
COc1ccc(C(C[N+](=O)[O-])c2c(C)[nH]c3ccccc23)cc1OC (stereo unspecified) | 9 | 98 | -1 | 9 | -3 | 20
SMILES | pPAFAH inh | Pemphigus Ab inh | PAFAH2 inh | PAFAH1B3 inh | PAFAH1B2 inh | PfM18AAP inh
CC(C)CCNC(=O)C1CCC(CNS(=O)(=O)c2ccc(Cl)cc2)CC1 (stereo unspecified) | nt | 89 | 8 | 0 | 1 | -16
Cc1nnc(SCC(=O)NC2CCCC2)n1-c1ccccc1 | -2 | 113 | 3 | 0 | -1 | nt
O=C(O)c1[nH]c2ccccc2c1C(c1ccccc1)c1c(C(=O)O)[nH]c2ccccc12 | 2 | 96 | 13 | 10 | 88* | 1
CC(=O)Nc1ccc(C(=O)OCc2ccc(F)cc2)cc1 | -1 | 87 | 22 | -2 | 10 | -4
CC(C)(C)S(=O)N1Cc2ccc(CO)cc2[C@@H]1CCO (stereo partly specified) | nt | 106 | -3 | 7 | -4 | nt
COc1ccc(N2CSC3=C(C#N)C(c4cccs4)CC(=O)N3C2)cc1 (stereo unspecified) | 19 | 113 | 0 | 3 | 5 | 43*
CC(=O)c1ccc(NS(=O)(=O)c2ccc3c(c2)N(C(C)=O)CCO3)cc1 | 1 | 113 | 7 | -2 | 2 | -2
O=C(O)C(Cc1ccccc1)N=C(NS(=O)(=O)c1ccccc1)c1ccccc1 (stereo unspecified) | 6 | nt | 9 | 11 | 11 | nt
Cc1ccc(NCc2ccccc2O)cc1 | 4 | 101 | -2 | 1 | 4 | 4
COc1ccc(NC(=O)COC(=O)C2=COCCO2)cc1OC | 3 | 100 | 8 | -2 | 2 | -3
Cn1cccc1CC(=O)NNC(=S)NC(=O)c1ccccc1Br | 26* | 104 | 0 | 3 | 4 | 18
O=C(CC1S/C(=N\S(=O)(=O)c2ccccc2)N(c2ccccc2)C1=O)Nc1ccc(F)cc1 (stereo unspecified) | 0 | 101 | -1 | 0 | 7 | -3
NC(=O)COC(=O)CC12CC3CC(CC(C3)C1)C2 | 5 | 95 | 4 | 5 | 21 | -4
O=c1c2c(C(F)(F)F)cc(C(F)(F)F)nc2[nH]n1-c1ccccc1 | 5 | 108 | -1 | 6 | 0 | 14
COc1ccc(CN(C)CC(=O)Nc2sc3c(c2C#N)CCC3)c(OC)c1 | 5 | 97 | 8 | 6 | 24* | 1
O=C(CCN1C(=O)/C(=C/c2ccc(F)cc2)SC1=S)NC1C=CS(=O)(=O)C1 (stereo unspecified) | 1 | 60* | -6 | 9 | 4 | 14
CC(C)CCNC(=O)c1cc(S(=O)(=O)N2CCC3(CC2)OCCO3)ccc1F | nt | 101 | nt | nt | nt | nt
CCCCn1c(NC(=O)CC)c(C#N)c2nc3ccccc3nc21 | 1 | nt | -10 | -6 | 8 | -2
O=C(N/N=C/c1ccc(-c2cccc([N+](=O)[O-])c2)o1)c1cccs1 | 10 | 93 | 7 | 3 | 3 | -3
COC1=C(NCc2ccc3c(c2)OCO3)C(=O)C(OC)=C(NCc2ccc3c(c2)OCO3)C1=O | nt | -15* | 8 | 2 | 2 | nt
COc1ccc(/C=N/NC(=O)c2cc(C34CC5CC(CC(C5)C3)C4)[nH]n2)cc1O | 13 | 103 | 6 | -1 | 29* | 3

High-throughput results: PubChem BioAssay, several laboratories
